From PubChem BioAssay (NCATS)
Inconclusive results are not listed. The source made the active and inactive calls. Calls come from the whole dose curve; as a rule, active = well fitted cell-killing curve with a large enough effect; inconclusive = small, poorly fitted or top-dose-only effect, or effect the other way; inactive = flat fitted curve, though single readings scatter.

How the values were obtained:
Test in all cases: Primary qHTS to identify gynecologic anti-cancer compounds using libraries of approved drugs and bioactive compounds (AID 1345084); note: nearly all actives have a fitted effect of over 55% in size
Details in all cases: Gynecologic cancer cell panel viability, ATPlite luminescence, 48 h; series mostly up to 57.5 µM
OV90 = tested on: OV90
Method in brief: (§1)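 Five-point cytotoxicity, 48 h drug exposure at 37 C, 5% CO2, on cells seeded 16 h beforehand. ATP content read by ATPlite luminescence.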

PA-1 = tested on: PA-1
Method in brief: as §1

SKOV3 = tested on: SKOV3
Method in brief: as §1

Tov-21-G = tested on: Tov-21-G
Method in brief: as §1

Tov112D = tested on: Tov112D
Method in brief: as §1
% is set by controls: 0 for no effect and ±100 for the full control effect.

COc1c(C)c(OCC=C(C)C)cc2c1COC2=O
inactive: Potency (OV90) | Potency (PA-1) | Potency (SKOV3) | Potency (Tov-21-G) | Potency (Tov112D)

N#Cc1cc(-c2n[nH]c(-c3ccncc3)n2)ccn1
inactive: Potency (OV90) | Potency (PA-1) | Potency (SKOV3) | Potency (Tov-21-G) | Potency (Tov112D)

C[C@H]1[C@H](C)C[C@@H](C(=O)O)C2CC[C@]3(C)C(=CC[C@@H]4[C@@]5(C)CC[C@H](O)C(C)(C)[C@@H]5CC[C@]43C)[C@@H]21 (stereo not given in full)
inactive: Potency (OV90) | Potency (PA-1) | Potency (SKOV3) | Potency (Tov-21-G) | Potency (Tov112D)

CC(=O)NCC1CN(c2ccc(-c3ccc(CNCc4cn[nH]n4)cc3)c(F)c2)C(=O)O1 (stereo not given)
inactive: Potency (OV90) | Potency (PA-1) | Potency (SKOV3) | Potency (Tov-21-G) | Potency (Tov112D)

C[C@]1(OC(=O)/C=C/c2ccccc2)C[C@@H](O)[C@]2(O)C=CO[C@@H](O[C@@H]3O[C@H](CO)[C@@H](O)[C@H](O)[C@H]3O)[C@@H]21
inactive: Potency (OV90) | Potency (PA-1) | Potency (SKOV3) | Potency (Tov-21-G) | Potency (Tov112D)

C/C=C(\C)C(=O)OC1C2(O)CC3=C4CC(=O)OC(c5ccoc5)C4(C)CCC3C(C)(C2=O)C(C(OC(C)=O)C(=O)OC)C1(C)C (stereo not given)
inactive: Potency (OV90) | Potency (PA-1) | Potency (SKOV3) | Potency (Tov-21-G) | Potency (Tov112D)

CC1OC(OC2C(OC3C(O[C@H]4CC[C@@]5(C)C(CC[C@]6(C)C5CC=C5C7CC(C)(C)CC(O)[C@]7(C)CC[C@]56C)C4(C)C)OC(C(=O)O)C(O)C3O)OCC(O)C2O)C(O)C(O)C1O (stereo not given in full)
inactive: activity change, negative = cytotoxicity (OV90) 9.07% [at 11.6 µM] | activity change, negative = cytotoxicity (PA-1) 30% [at 11.6 µM] | activity change, negative = cytotoxicity (SKOV3) 7.87% [at 11.6 µM] | activity change, negative = cytotoxicity (Tov-21-G) 6.64% [at 11.6 µM] | activity change, negative = cytotoxicity (Tov112D) 1.05% [at 11.6 µM]
